Measurements: PubChem BioAssay (NCI)
Several values for one entry are separate records, joined by “and”; a condition that tells them apart may be missing. Equal values may be shown once. This is part of a sample that, as a whole, favours compounds with a hit. Of some 83,000 tested, about 20% had one in any assay.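 Activity criterion: percent growth below 10, measured after cells in 96-well plates were exposed to a single compound concentration for 48 hours.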 Activity calls are given as the source filed them.

Legend:
Test in all cases: NCI-60 one-dose screen, 48 h (100 = growth as untreated, 0 = no growth, -100 = all killed)
Settings in all cases: 10 µM unless noted
NCI-H23 lung = system: NCI-H23 lung
NCI-H226 lung = system: NCI-H226 lung
NCI-H322M lung = system: NCI-H322M lung
HOP-62 NSCLC = system: HOP-62 NSCLC
NCI-H460 lung = system: NCI-H460 lung
HOP-92 NSCLC = system: HOP-92 NSCLC
NCI-H522 lung = system: NCI-H522 lung
A549/ATCC NSCLC = system: A549/ATCC NSCLC
786-0 renal = system: 786-0 renal
COLO 205 colon = system: COLO 205 colon
DU-145 prostate = system: DU-145 prostate
K-562 leukemia = system: K-562 leukemia
MALME-3M melanoma = system: MALME-3M melanoma
MDA-MB-231 breast = system: MDA-MB-231 breast
RXF 393 renal = system: RXF 393 renal
SF-268 CNS = system: SF-268 CNS
SF-295 CNS = system: SF-295 CNS
SF-539 CNS = system: SF-539 CNS
UACC-257 melanoma = system: UACC-257 melanoma
M14 melanoma = system: M14 melanoma

Compound | growth (NCI-H23 lung) | growth (NCI-H226 lung) | growth (NCI-H322M lung) | growth (HOP-62 NSCLC) | growth (NCI-H460 lung) | growth (HOP-92 NSCLC) | growth (NCI-H522 lung) | growth (A549/ATCC NSCLC) | growth (786-0 renal) | growth (COLO 205 colon) | growth (DU-145 prostate) | growth (K-562 leukemia) | growth (MALME-3M melanoma) | growth (MDA-MB-231 breast) | growth (RXF 393 renal) | growth (SF-268 CNS) | growth (SF-295 CNS) | growth (SF-539 CNS) | growth (UACC-257 melanoma) | growth (M14 melanoma)
O=C(Cc1ccc(F)cc1)c1ccccc1 | 103% (inactive) | 110% (inactive) | 99% (inactive) | 109% (inactive) | 108% (inactive) | 89.7% (inactive) | 101% (inactive) | 102% (inactive) | 97.6% (inactive) | 134% (inactive) | 127% (inactive) | 100% (inactive) | 107% (inactive) | 111% (inactive) | 118% (inactive) | 113% (inactive) | 117% (inactive) | 113% (inactive) | 114% (inactive) | 105% (inactive)
COc1ccc(-c2cc(-c3cccnc3)nc3sc4c(Cl)nnnc4c23)cc1OC | 91.3% (inactive) | 84.4% (inactive) | 95.3% (inactive) | 98.4% (inactive) | 102% (inactive) | 106% (inactive) | 47.4% (inactive) | 93.6% (inactive) | 109% (inactive) | 42% (inactive) | 94.2% (inactive) | 15.8% (inactive) | 107% (inactive) | 77.9% (inactive) | 104% (inactive) | 96.7% (inactive) | 101% (inactive) | 101% (inactive) | 78.4% (inactive) | 88.6% (inactive)
CCOC(=O)C(=Cc1ccc(C#N)cc1)C(=O)OCC | 55.5% (inactive) | -36.3% (active) | 73.2% (inactive) | 104% (inactive) | 81.6% (inactive) | 58.3% (inactive) | -24.6% (active) | 53.2% (inactive) | 0.647% (active) | 4.69% (active) | 43.8% (inactive) | 3.59% (active) | -10.9% (active) | 16.3% (inactive) | -62.5% (active) | 28.1% (inactive) | 95.3% (inactive) | -49.9% (active) | 14.6% (inactive) | 27% (inactive)
CC12CCC(C(=O)CC1=O)C2(C)C (stereo not given) | 108% (inactive) and 97.9% (inactive) | 95.8% (inactive) | 112% (inactive) and 97.3% (inactive) | 110% (inactive) | 104% (inactive) and 114% (inactive) | 102% (inactive) and 94.9% (inactive) | 103% (inactive) and 153% (inactive) | 101% (inactive) and 103% (inactive) | 104% (inactive) and 96.6% (inactive) | 114% (inactive) and 110% (inactive) | 110% (inactive) and 108% (inactive) | 102% (inactive) and 84.9% (inactive) | 105% (inactive) and 87.4% (inactive) | 111% (inactive) and 105% (inactive) | 106% (inactive) | 99.2% (inactive) and 100% (inactive) | 100% (inactive) | 107% (inactive) and 112% (inactive) | 103% (inactive) and 91.7% (inactive) | 102% (inactive) and 101% (inactive)
Cc1nnc(NS(=O)(=O)c2ccc(N=Nc3ccc(N)nc3N)cc2)s1 | 100% (inactive) and 110% (inactive) | 111% (inactive) and 110% (inactive) | 114% (inactive) and 92.8% (inactive) | 113% (inactive) | 110% (inactive) and 112% (inactive) | 95.5% (inactive) | 96.7% (inactive) | 97.1% (inactive) and 112% (inactive) | 102% (inactive) and 99.8% (inactive) | 110% (inactive) | 118% (inactive) and 105% (inactive) | 105% (inactive) | 110% (inactive) | 95.7% (inactive) and 112% (inactive) | 134% (inactive) and 136% (inactive) | 115% (inactive) and 106% (inactive) | 127% (inactive) and 102% (inactive) | 110% (inactive) and 103% (inactive) | 105% (inactive) and 117% (inactive) | 101% (inactive) and 108% (inactive)
CCCCCCCC/C=C\CCCCCCCCOc1ccccc1CC(=O)NCC[N+]1(C)CCOCC1 | 69.5% (inactive) | 62.3% (inactive) | 93.7% (inactive) | 50.6% (inactive) | 39.4% (inactive) | 67.2% (inactive) | 51% (inactive) | 74.4% (inactive) | 55.6% (inactive) | 17.3% (inactive) | 85.3% (inactive) | 56.9% (inactive) | 100% (inactive) | 80.1% (inactive) | 24.7% (inactive) | 66.8% (inactive) | 67.6% (inactive) | 91.3% (inactive) | 83.8% (inactive) | 75.6% (inactive)
Cc1[nH]c(C(=O)Nc2nc3ccc(NC(=O)CCN)cc3s2)c(Cl)c1Cl | 37.4% (inactive) | 86.7% (inactive) | 94% (inactive) | 74.6% (inactive) | 42.6% (inactive) | 73.9% (inactive) | 85.5% (inactive) | 95.8% (inactive) | 92.1% (inactive) | 104% (inactive) | 48.4% (inactive) | 6.04% (active) | 53.8% (inactive) | 51% (inactive) | 81.9% (inactive) | 56.2% (inactive) | 95.7% (inactive) | 52.1% (inactive) | 96.8% (inactive) | 44.1% (inactive)
Cc1ccc(-c2nc3nc(-c4ccc(Br)cc4)nc(N4CCCNCC4)c3o2)cc1 | 97.9% (inactive) | 103% (inactive) | 68.9% (inactive) | 82% (inactive) | -73% (active) | 91.7% (inactive) | 72.6% (inactive) | -74.7% (active) | -90.6% (active) | -49% (active) | 14.2% (inactive) | -48.4% (active) | 88.3% (inactive) | -57% (active) | 87.1% (inactive) | 98.6% (inactive) | 69.2% (inactive) | 3.79% (active) | 103% (inactive) | -54.2% (active)
O=C(NCc1ccc(Cn2c(=O)sn(-c3ccc(Cl)cc3)c2=O)cc1)OCc1ccc2c(Cl)cc(Cl)c(O)c2n1 | 44.1% (inactive) | 56.9% (inactive) | 45.7% (inactive) | 38.3% (inactive) | 21.7% (inactive) | 64.7% (inactive) | 68.8% (inactive) | 30.5% (inactive) | 55.8% (inactive) | 109% (inactive) | 44.8% (inactive) | 29.8% (inactive) | 78.3% (inactive) | 72% (inactive) | 25.8% (inactive) | 54.6% (inactive) | 18.2% (inactive) | 42.5% (inactive) | 78.1% (inactive) | 50.5% (inactive)
O=C(Nc1cc(C(F)(F)F)cc(C(F)(F)F)c1)c1cc(Cl)ccc1O | -25.2% (active) and -11.5% (active) | -27.9% (active) | -3.01% (active) and 1.1% (active) | -27.3% (active) and -3.41% (active) | 0.0882% (active) and 2.21% (active) | -19.6% (active) and -14.1% (active) | -45.5% (active) and -23% (active) | -7.9% (active) and 5.51% (active) | -41.1% (active) and -48.8% (active) | -83.1% (active) and -64.5% (active) | 14.4% (inactive) and 5.91% (active) | 2.85% (active) and 5.08% (active) | -38.3% (active) and -37.1% (active) | -11.4% (active) and -22.8% (active) | -40% (active) and -5.38% (active) | 11.7% (inactive) and -7.95% (active) | -63.1% (active) and -66.9% (active) | -31% (active) and -18% (active) | -52.7% (active) and -18.1% (active) | -6.08% (active) and -32.7% (active)
COc1cc(-c2[nH]ncc2Nc2ccc(Cl)cc2)cc(OC)c1OC | 55.5% (inactive) | 73.2% (inactive) | 64.2% (inactive) | 50.1% (inactive) | 73.6% (inactive) | 60% (inactive) | 51.5% (inactive) | 67.6% (inactive) | 64.3% (inactive) | 107% (inactive) | 102% (inactive) | 47.2% (inactive) | 69.4% (inactive) | 62.6% (inactive) | 89.4% (inactive) | 84.5% (inactive) | 42.7% (inactive) | 70.1% (inactive) | 64.6% (inactive) | 71.3% (inactive)
C=C1C(=O)O[C@H]2[C@H]1CC/C(COC(=O)NCCCCNC(=O)OC/C1=C/CC[C@@]3(C)O[C@H]3[C@H]3OC(=O)C(=C)[C@@H]3CC1)=C\CC[C@@]1(C)O[C@@H]21 | 38.3% (inactive) | 53.2% (inactive) | 98.5% (inactive) | 73.8% (inactive) | 102% (inactive) | -32.8% (active) | -61.4% (active) | 94.9% (inactive) | 22.7% (inactive) | -43.4% (active) | 45.8% (inactive) | 4.14% (active) | -39.3% (active) | 24% (inactive) | -30.2% (active) | 48.7% (inactive) | 99% (inactive) | -23.6% (active) | 2.94% (active) | 11.5% (inactive)
CC[C@@H]1NC(=O)[C@H]([C@H](O)[C@H](C)C/C=C/c2ccc(CN3C(=O)C(C)=C(C)C3=O)cc2)N(C)C(=O)[C@H](C(C)C)N(C)C(=O)[C@H](CC(C)C)N(C)C(=O)[C@H](CC(C)C)N(C)C(=O)[C@@H](C)NC(=O)[C@H](C)NC(=O)[C@H](CC(C)C)N(C)C(=O)[C@H](C(C)C)NC(=O)[C@H](CC(C)C)N(C)C(=O)CN(C)C1=O | 82.6% (inactive) | 65% (inactive) | 65.7% (inactive) | 70.7% (inactive) | 80.7% (inactive) | 68.8% (inactive) | 61.9% (inactive) | 58.1% (inactive) | 97.6% (inactive) | 72.8% (inactive) | 73.9% (inactive) | 70% (inactive) | 88.2% (inactive) | 71.5% (inactive) | 80% (inactive) | 71% (inactive) | 69.4% (inactive) | 86.9% (inactive) | 69.4% (inactive) | 60% (inactive)
